Our source for the composite z-score values is PubChem BioAssay.

Structures are written as SMILES.

System in one experiment: not listed separately
Kind of experiment: probe aLAP1 signal on lysate-treated microarray – cell lysate, small-molecule microarray, COS7 lysate, primary screen (AID 1124).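 Further: lysate comes from COS7 cells expressing LAP1 and is applied at 0.3 µg/mL; score merges spot fluorescence near 667 nm with signal-to-noise over triplicate slides.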 Particulars: probe aLAP1, fluorescence, higher = more signal.
In the case of `CC(C)(C)OC(=O)CC[C@]1(C(=O)N2CCCCC2)N=C(c2ccc(OCCCO)cc2)O[C@H]1c1ccccc1`, the composite z-score came to 0.708. Still for that read-out and setting: the same measure for `CC(=O)NCCCC[C@@H]1NC(=O)[C@@H]2C[C@H](C(=O)NCCCCCNC(=O)CS)[C@H](c3ccc(O)cc3)N2C1=O`: -0.377; for `C=CCC(OC(C)=O)[C@@H]1[C@@H](N(Cc2ccc(-c3cccc(C(F)(F)F)c3)o2)C(=O)Cc2ccc(F)cc2)c2cc(OCCCO)ccc2N1C(=O)c1ccc(-c2ccccc2)cc1` (stereo partly drawn): 0.0045. Same read-out and setting: the same measure for `CO[C@]12C=C(Br)[C@@H](C[C@@H]1c1ccccc1)[C@@]1(CO1)C2=O`: -0.0571; for `COCCOC(=O)N1C(=O)[C@@]2(c3cc(C#CCC(C(=O)OC)C(=O)OC)ccc31)[C@H](c1ccccc1OCCO)N1[C@H](c3ccccc3)[C@H](c3ccccc3)OC(=O)[C@H]1[C@@H]2C(=O)N1CCCCCCC1`: 0.385. Same read-out and setting: the same measure for `CCOC(=O)C1=CC[C@@H](c2ccccc2)N(S(=O)(=O)c2ccc(C)cc2)[C@H]1C`: 0.689; for `O=C1c2ccccc2[C@](Cc2ccccc2I)(C(=O)NCC(F)(F)F)[C@H](c2ccc(CO)cc2)N1Cc1ccccc1C(F)(F)F`: 0.494.

The subject of another experiment is Sam68 (KHDRBS1). The experiment can be described thus: compounds binding KHDRBS1 protein – biochemical, small-molecule microarray, 635 nm fluorescence, primary screen (AID 1125).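 Further: score merges 667 nm channel intensity with signal to noise over triplicate slides.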 Conditions: higher = more signal.
Molecule `CCCC=C(CCC)[C@@H](NS(=O)(=O)c1ccc(-c2ccccc2)cc1)c1ccc(C(=O)OC)cc1` displayed a composite z-score of -0.829.

For `COc1ccc([Si](C)(C)[C@@H]2[C@@H](CC(=O)N(CCO)Cc3ccccc3)O[C@]3(C(=O)N(Cc4cccc(N5CCC5=O)c4)c4ccccc43)[C@H]2C)cc1`, the composite z-score amounted to 1.05. In the case of `CCC1=C2CN(Cc3ccccc3Br)[C@@H]([C@@H](O)Cc3ccccc3)C2C=CCC1` (stereo partly drawn), the composite z-score stood at 1.3. In turn, `CO[C@H]1COC(=O)[C@H](C)COC(=O)[C@H](Cc2ccccc2)NC(=O)CC=C[C@H]1C` showed a composite z-score of -1.02. The same measure, in the same setting: the same measure for `Cc1ccc(S[C@]2(C(=O)NC3CC3)CC(=O)N(Cc3cc(C(F)(F)F)cc(C(F)(F)F)c3)[C@@H]2c2ccc(CO)cc2)cc1`: 0.792.

`CCCC[C@@H]1C[C@H]1[C@@H](NC(=O)c1cccs1)c1ccc(Cl)cc1`: the composite z-score was -0.858.

In turn, `COC(=O)C(CC#Cc1ccc2c(c1)[C@]1(C(=O)N2)[C@H](C(=O)N2CCCCCCC2)[C@H]2C(=O)O[C@H](c3ccccc3)[C@H](c3ccccc3)N2[C@@H]1c1ccc(O)cc1)C(=O)OC` showed a composite z-score of -0.92. On the same count and under the same terms, the same measure for `CC(C)N1CC=CC23O[C@@H]4/C=C\CCCOC(=O)C4[C@H]2C(=O)N(CCO)[C@@H]3C1=O` (stereo partly drawn): 0.534; for `O=C1O[C@H](c2ccccc2)[C@H](c2ccccc2)N2[C@H]1[C@@H](C(=O)NC[C@H](O)c1ccccc1)[C@]1(C(=O)Nc3ccc(C#CC4=CCCCC4)cc31)[C@H]2c1ccc(OCCO)cc1`: 1.31; for `Cc1ccc(S[C@]2(C(=O)NC(C)C)CC(=O)N(C3Cc4ccccc4C3)[C@@H]2c2ccc(CO)cc2)cc1`: -0.0334. Molecule `Cc1ccc(S[C@]2(C(=O)NCCCN(C)C)CC(=O)N(Cc3ccccc3)[C@@H]2c2ccc(CO)cc2I)cc1` registered a composite z-score of -0.381. Molecule `COc1ccc([C@H]2C[C@H]3C(Br)=C[C@]2(OC)C(=O)[C@]32CO2)cc1` had a composite z-score of -0.72. In turn, `COC(=O)[C@H]1[C@@H]2COc3ccccc3[C@H]2N[C@H]1C(=O)OC` yielded a composite z-score of 0.429. On to `C=CC[C@]1(C(N)=O)N=C(c2ccc(OCCCO)cc2)O[C@H]1c1ccccc1CN=[N+]=[N-]`, for which the composite z-score is 1.11. On the same count and under the same terms, the same measure for `CC(C)[Si](OCC[C@H]1O[C@]2(C(=O)N(Cc3ccccc3)c3ccccc32)[C@@H](C)[C@@H]1[Si](C)(C)O)(C(C)C)C(C)C`: 0.0631. Same read-out and setting: the same measure for `CC(C)[Si](OCCCNS(=O)(=O)c1ccc(Br)cc1)(C(C)C)C(C)C`: 1.33; for `C=CCOC(=O)[C@@H]1[C@H]2C(=O)O[C@H](c3ccccc3)[C@H](c3ccccc3)N2[C@H](c2ccc(OCCOC(=O)[C@H]3C[C@H]4C(=O)N[C@@H](CCCCNC(C)=O)C(=O)N4[C@H]3c3ccc(O)cc3)cc2)[C@@]12C(=O)Nc1ccc(I)cc12`: 1.28; for `C[C@]1(C(=O)NCCN2CCOCC2)c2ccccc2C(=O)N(Cc2ccccc2)[C@H]1c1ccc(CO)cc1`: -0.791. The same measure, in the same setting: the same measure for `C=CCN(C(=O)C1N(c2ccc(CCO)cc2)C(=O)C2C(C(=O)O)C3C=CC21O3)C(C)(C)C` (stereo not drawn): -1.24.

Consider `CCOC(=O)C[C@H]1[C@H](OC(=O)Cc2ccc3c(c2)OCO3)[C@@H](NC(=O)c2ccc3ccccc3c2)c2cc(OCCCO)ccc2N1C(=O)Cc1ccc(OC)cc1`, for which the composite z-score was found to be 0.952. As to `COc1ccc([Si](C)(C)[C@H]2[C@H](CCO)O[C@@]3(C(=O)N(Cc4ccc(N5CCCCC5=O)cc4)c4ccccc43)[C@@H]2C)cc1`, the composite z-score stood at 1.3. The same measure, in the same setting: the same measure for `COc1cc(CO)cc(I)c1O[C@H]1C=C(C(=O)NCCO)C[C@@H](N(CC2CCCCC2)C(=O)c2cc3ccccc3oc2=O)[C@@H]1O`: -0.461; for `COC(=O)C1=CC(c2ccc(CO)cc2)=CC(C2CC2)N(Cc2sc3ccccc3c2Cl)C=C1C(=O)OC` (stereo not drawn): 1.31; for `CSCC[C@@H]1NC(=O)CC=C[C@@H](C)COC(=O)[C@H](CCSC)NC(=O)CC=C[C@@H](C)COC1=O`: -0.32.

Consider `COC(=O)[C@@]1(Cc2ccc(OC)cc2)[C@H]2c3cc(C(=O)N(C)C)n(CCc4ccc(OC)c(Br)c4)c3C[C@H]2CN1C(=O)c1ccccc1`, for which the composite z-score came out at 1.29. Same read-out and setting: the same measure for `COCC(=C=CC[C@H](O)c1ccc(OCCO)cc1)C[C@H](O)c1ccccn1`: 0.359; for `O=C(NCc1ccccc1)[C@@]1(Cc2ccccc2)COC(c2ccc(OCCCO)cc2)=N1`: 0.682; for `CO[C@@H]1COC(=O)[C@H](C)NC(=O)CC=C[C@@H](C)[C@H](OC)COC(=O)[C@H](C)NC(=O)CC=C[C@H]1C`: 0.315. The same measure, in the same setting: the same measure for `CCCC=C(CCC)[C@@H](NS(=O)(=O)c1ccc(C(F)(F)F)cc1)c1ccc(-c2ccccc2)cc1`: 1.21; for `CC(C)(C)OC(=O)CC[C@]1(C(=O)N2CCCCC2)N=C(c2ccc(OCCCO)cc2)O[C@H]1c1ccccc1`: 1.28.

`CC(=O)NCCCC[C@@H]1NC(=O)[C@@H]2C[C@H](C(=O)NCCCCCNC(=O)CS)[C@H](c3ccc(O)cc3)N2C1=O` showed a composite z-score of -0.0077.

On to `C=CCC(OC(C)=O)[C@@H]1[C@@H](N(Cc2ccc(-c3cccc(C(F)(F)F)c3)o2)C(=O)Cc2ccc(F)cc2)c2cc(OCCCO)ccc2N1C(=O)c1ccc(-c2ccccc2)cc1` (stereo partly drawn), for which the composite z-score is -0.443. The same measure, in the same setting: the same measure for `CO[C@]12C=C(Br)[C@@H](C[C@@H]1c1ccccc1)[C@@]1(CO1)C2=O`: 0.0999. Still for that read-out and setting: the same measure for `COCCOC(=O)N1C(=O)[C@@]2(c3cc(C#CCC(C(=O)OC)C(=O)OC)ccc31)[C@H](c1ccccc1OCCO)N1[C@H](c3ccccc3)[C@H](c3ccccc3)OC(=O)[C@H]1[C@@H]2C(=O)N1CCCCCCC1`: 1.32. The same measure, in the same setting: the same measure for `CCOC(=O)C1=CC[C@@H](c2ccccc2)N(S(=O)(=O)c2ccc(C)cc2)[C@H]1C`: 1.29; for `O=C1c2ccccc2[C@](Cc2ccccc2I)(C(=O)NCC(F)(F)F)[C@H](c2ccc(CO)cc2)N1Cc1ccccc1C(F)(F)F`: 1.32.
